About 5,000 (1.2%) of roughly 410,000 compounds were called active. Another 13% or so got no clear call; they are omitted. Only a selection was taken, and actives are over-represented in it overall. Unmarked numbers belong to inactive results. The call rests on the fitted dose curve; in most records, active means well fitted inhibition curve with a large enough effect; inconclusive means small, poorly fitted or top-dose-only effect; inactive means no such curve, though single readings can be large or run the other way.
Experiment: qHTS for Inhibitors of TGF-b; further: nearly all actives have a fitted effect of over 65% in size
Settings: HepG2 CAGA-GFP TGF-b/SMAD3 reporter, GFP fluorescence, 18 h, TGF-beta stimulated, 500 pg/mL final; series mostly up to 46.1 µM; activity, negative = inhibition: at the top concentration
Outline: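 HEPG2 CAGA-GFP cells (1000/well, DMEM with 1% FBS) were pre-incubated 2 h at 37 degrees C, given compound by pin tool, then stimulated with TGF-beta at 500 pg/mL final for 18 h before per-cell GFP fluorescence imaging.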
On the % scale 0 is the no-effect control and ±100 the full control effect; potency means the concentration at half of the fitted maximal effect.

Compound | Potency | activity, negative = inhibition [%]
COc1ccccc1N1CCN(c2ncnc3onc(-c4ccc(F)cc4)c23)CC1 |  | -2.19
CCCCCCCCNS(=O)(=O)CCNC1CCCCC1 | 17.8 µM (active) | 
Cc1ccc(-c2nnc3ccc(SCC(N)=O)nn23)cc1 |  | 0.378
CCOc1ccccc1NC(=O)Cn1c(=O)n(Cc2ccco2)c(=O)c2sc3ccccc3c21 |  | -0.989
Cc1cccc(NC(=O)c2nc(S(=O)(=O)Cc3ccccc3)ncc2Cl)c1 | 3.98 µM (active) | 
O=C(Nc1ccccc1Cl)N1CCC(CN2CCCC2)CC1 |  | -7.51
CS/C(=C\C(=O)c1ccco1)Nc1ccccc1Cl |  | -18.8
Cc1ccn2c(Nc3ccc4c(c3)OCCO4)c(-c3ccc(C)s3)nc2c1 |  | 23.7
COC(=O)c1ccc(OC)c(Cn2c(=O)n(Cc3ccccc3)c(=O)c3c2c2cc(OC)ccc2n3C)c1 |  | -1.14
Cc1ccc(S(=O)(=O)/N=S(\C)C(C)C)cc1 (centres undefined) |  | 26
CN(NC(=O)c1ccccc1F)c1nc(C(F)(F)F)nc2ccccc12 |  | -21.4
Cn1nnc2c(N3CCN(c4ccccc4)CC3)ncnc21 |  | 58.9
Cc1cccc(N2CCN(C(=O)c3oc(=O)c4ccccc4c3-c3ccccc3)CC2)c1C |  | 0
O=C(O)c1ccc2c(c1)N(Cc1ccc(F)cc1)C(=O)c1ccccc1S2=O (centres undefined) |  | -28.9
Cc1nc(N=C(N)N)nc2c(C)cccc12 | 11.2 µM (active) | 
COCCNS(=O)(=O)c1cc(-c2nn3c(C)nnc3c3ccccc23)ccc1C |  | 21.7
Cc1ccc(C(C)C)c(OCCSc2nc3ccccc3n2CC(=O)O)c1 |  | -8.84
COc1ccccc1NC(=S)NC(=O)C(C)C |  | -9.88
CCOC(=O)c1cccc(NS(=O)(=O)c2cn(C)c(C)n2)c1 |  | 1.9
COc1ccccc1-n1nnnc1S(=O)(=O)Cc1ccc(Cl)cc1 | 7.08 µM (active) | 
CNC(=O)c1csc(-c2ccccc2)n1 |  | 7.68
Cc1cccc(C(=O)Nc2nnc(S(=O)(=O)N3CCCCCC3)s2)c1 |  | -24.8
NC1=NC[C@@H](Cc2ccc(O)cc2)N1CC1CCCCC1 |  | -30.5
Cc1nnsc1C(=O)N/N=C/c1cccc(C(F)(F)F)c1 |  | 6.29
O=C(CCSCc1cccc(F)c1)NCc1ccccc1 |  | -6.59

Compound | Potency | activity, negative = inhibition [%]
CCC(=O)N1CCc2cc(S(=O)(=O)NC(Cc3ccccc3)C(=O)NCc3ccc(C)cc3)ccc21 (centres undefined) |  | -28.1
Cc1ccc(C)c(S(=O)(=O)N2CCN(CC(=O)Nc3ccc([N+](=O)[O-])cc3)CC2)c1 | 8.91 µM (active) | 
O=C(/C=C/Nc1ccccc1)c1cnc(-c2ccccc2)s1 |  | 1.26
CCN(C(=O)CN1C(=O)/C(=C/c2ccc(F)cc2)SC1=S)C1CCS(=O)(=O)C1 (centres undefined) |  | -28.5
Cc1ccc(S(=O)(=O)N2CCN(c3nc(-n4cnc5ccccc54)nc4ccccc34)CC2)cc1 |  | 20.7
COc1ccc(NC(=O)CSc2nccn2C2CCCC2)cc1OC |  | 0.0461
COc1ccc(-c2nc(CN3CCC(C(=O)NCCN(CC(C)C)CC(C)C)CC3)c(C)o2)cc1OC |  | -4.59
O=CNc1cc(-c2ccc(C(=O)N3CCOCC3)cc2)cn2c(-c3ccc(F)cc3)cnc12 |  | -0.898
COc1ccccc1CNc1nc(Nc2ccccc2Cl)c2sccc2n1 |  | -8.9
C=COC(=O)N1CCN(/[N+]([O-])=N/Oc2ccc([N+](=O)[O-])cc2[N+](=O)[O-])CC1 | 10 µM (active) | 
NC(=O)Nc1ccc(/C=C/c2ccnc3ccccc23)cc1 |  | -11.4
COc1ccc(CCNC(=O)c2ccc(CSCc3ccc(C)cc3)o2)cc1OC |  | -16.2
CCc1cccc(CC)c1NC(=S)NCc1ccc2[nH]c(C)cc2c1 |  | -7.74
CN(C)C1=C2C=CC=CC2/C(=C2/C=Cc3ccccc32)C=C1 (centres undefined) |  | 4.43
CC(=O)N1c2ccccc2CC1C(=O)N1CCN(c2ccc(F)cc2)CC1 (centres undefined) |  | 0.952
Cc1csc[n+]1CCC1CCCCC1 |  | 0.0338
COc1ccccc1NC(=O)/C=C/C(N)=O | 12.6 µM (active) | 
Cc1ccc(Cl)cc1N(C)C(=O)Cn1nc(Cc2cccnc2)c2ccccc2c1=O | 12.6 µM (active) | 
Cc1c(-c2cccc(NC(=O)C(C)(C)C)c2)nc2ncccn12 |  | -12.9
COc1ccc(OCCNS(=O)(=O)Cc2ccccc2)cc1 |  | -7.8
Cc1ccc(NC(=O)C2CCCN2S(=O)(=O)c2cccc3cccnc23)c(C)c1 (centres undefined) |  | -4.43
Cc1ccc(C)c(N2CCN(C(=O)CCc3c(C)nc4c(c3C)c(=O)n(C)c(=O)n4C)CC2)c1 |  | -24.3
O=C1/C(=C/c2cccs2)SC(=S)N1C1CCS(=O)(=O)C1 (centres undefined) | 15.8 µM (active) | 
CN(C)C(CNC(=O)c1ccc(OCc2cn3ccccc3n2)cc1)c1ccco1 (centres undefined) |  | 9.62

— PubChem BioAssay AID588855 (National Center for Advancing Translational Sciences (NCATS), 2011)
